Source: PubChem BioAssay
Shiga inhibitor: blocks Shiga toxin action in Vero cells. 290,000 tested, 9.2% active. Vero cells, Shiga toxin protein synthesis inhibition reporter. inhibition, % at 38.7 µM. AID 2315; in the data active = inhibition mostly above about 28%, no sharp cut-off; inactive = mostly below about 43%
MARV entry inh: inhibitors of Marburg virus binding or cell entry. Potency, µM (doses to about 37.8 µM), most hits filed as inhibitors. 300,000 tested, 1.8% active. Marburg virus pseudotyped entry inhibition, cell reporter. AID 540276; calls by dose curve; tested in HEK293 cells
Lassa entry inh: Lassa virus entry inhibition; Lassa virus pseudotype entry inhibition, cell reporter; Potency, µM (top dose mostly 37.9 µM), most hits filed as inhibitors; 300,000 tested, 1.2% active; AID 540256; calls by dose curve; tested in HEK293 cells; note: nearly all actives have a fitted effect of over 50% in size
Cycloheximide cs: counter-screen for Shiga toxin inhibitors: cycloheximide protein synthesis inhibition | max response, % | AID 2314 | 300,000 tested, 12% active | cell reporter, cycloheximide protein synthesis inhibition counterscreen; in the data active = max response mostly above about 13%, no sharp cut-off; inactive = mostly below about 14%; note: read at 38.3 µM for the half of the compounds with a filed dose
A number is an active result; i = inactive; ? = inconclusive; nt = no result shown; + = active, no number. Only some compounds are listed: those with a hit (about 12% of all), similar ones and a draw of the others.

SMILES	Shiga inhibitor	MARV entry inh	Lassa entry inh	Cycloheximide cs
Cc1ccc(C(=O)NC2=NCCS2)cc1	85.1	i	nt	33.7
COc1ccc(NC(=O)c2cccc(F)c2)cc1Cl	56.8	i	i	19.5
O=C(NN=C1CCCCCC1)c1cccnc1	83.7	nt	nt	30.8
O=C(Nc1ccccc1)C1=C[C@H](c2csc3ccccc23)C[C@H](OCCCCO)O1	i	nt	nt	12.0
O=C(Cc1ccccc1F)Nc1nc(-c2cccnc2)cs1	i	i	i	i
Cc1ccc(/C=C/c2ccc(=O)n(Cc3ccccc3Cl)n2)cc1	i	i	i	i
c1ccc(CCCc2nc(-c3ccccn3)no2)cc1	62.2	i	i	45.8
CCC1Oc2ccc(C)cc2N(CC(=O)NCCN2CCCCCC2)C1=O (configuration not stated)	i	?	i	i
CN(C)S(=O)(=O)c1cccc(-c2nnc(SCC(=O)NCCCCCC(=O)O)n2-c2ccc(F)cc2)c1	32	i	i	i
Cc1cccc(Nc2nc(-c3ccc(O)c(O)c3)cs2)n1	85	?	i	42
CC1=C(C(=O)Nc2ccccn2)C(c2ccc(N(C)C)cc2)n2ncnc2N1 (configuration not stated)	i	i	i	i
O=C1N/C(=N/N=C/c2ccccc2O)SC1Cc1ccc(F)cc1 (configuration not stated)	i	?	?	i
CCOC(=O)c1csc(N)n1	80.3	i	i	33.9
CSc1nc(N)nc(SCC(=O)c2ccc(C)cc2)c1C#N	+	i	?	28
O=C(NCCNc1ccccc1[N+](=O)[O-])c1cc(F)c(F)cc1Cl	154	?	i	50
COc1ccccc1N1CCN(S(=O)(=O)c2ccc(NC(C)=O)cc2)CC1	i	?	i	i
Nc1c(C(=O)N/N=C/c2cccnc2)cnn1-c1ccccc1	50.7	i	i	46.7
CC(C)n1cc(/C=N/NC(=O)COc2cccc3cccnc23)c2ccccc21	i	10µM	?	i
O=C1[C@H]2[C@H]3[C@H](O)[C@H](O)C/C(=N/OCc4ccccc4)[C@@H]3CC[C@@H]2C(=O)N1C[C@@H]1CCCO1	nt	i	nt	nt
O=C(CNC(=O)Cc1ccccc1)NCC(=O)N1CCCCC1	i	nt	nt	i
COc1ccc(CNC(=O)CN(C(=O)CCC(=O)Nc2ccccn2)c2ccc3c(c2)OCO3)cc1	i	i	?	i
O=C1c2cccc3cccc(c23)C(=O)N1c1ccc2ncccc2c1	i	?	?	i
Cc1sc2ncnc(N3CCC(C(=O)N(C)CC(=O)Nc4ccc(Cl)c(C(F)(F)F)c4)CC3)c2c1C	nt	?	7.1µM	nt
CCOC(=O)N1CCC(NC(=O)C(NC(=O)C2CCC(C)CC2)C(C)CC)CC1 (configuration not stated)	i	i	nt	i
CCc1ccc2oc(-c3ccc(OC)cc3)cc(=Nc3cccc(C(=O)O)c3)c2c1	137	?	?	58
SMILES	Shiga inhibitor	MARV entry inh	Lassa entry inh	Cycloheximide cs
Cc1c(Cl)c([N+](=O)[O-])nn1CCCC(=O)Nc1ccc(Cl)cc1Cl	i	i	i	i
COc1ccc(C)cc1S(=O)(=O)N(C)CC(=O)Nc1ccc2c(c1)OCO2	i	i	i	i
CC1=C(O)C(=O)C=C2C1=CC=C1C2(C)CCC2(C)C3CC(C)(C(=O)O)CCC3(C)CCC12C (configuration not stated)	nt	2.8µM	?	nt
N#Cc1c(Cl)nsc1NCCN1CCOCC1	i	i	i	i
O=[N+]([O-])c1ccc(CSC2=NCCS2)cc1	nt	i	i	26.8
CCOc1ccc(/C=C/c2[nH]c(=O)[nH]c(=O)c2[N+](=O)[O-])cc1	nt	?	i	i
COc1ccc([C@]23Cc4cc(OC)c(OC)cc4C(O2)c2c(cc(C)n(Cc4ccccc4)c2=O)O3)cc1	i	?	nt	i
CC(C)(C)CC(C)(C)NCC(O)COc1ccc2c(c1)CCC2 (configuration not stated)	nt	7.08µM	?	nt
COc1ccc(-c2nn(C)c3sc(C(=O)N4CCN(c5cc(Cl)ccc5C)CC4)cc23)cc1OC	nt	?	i	nt
C=CCN(CC=C)CCOc1cc(C)ccc1[N+](=O)[O-]	40	i	i	18
Cc1cc(C(=O)CSc2nc3ccccc3o2)c(C)n1C1CC1	26.7	?	?	52.9
O=[N+]([O-])c1ccccc1NC(=S)N/N=C/c1ccc(O)c(O)c1	74	nt	nt	22
CCCn1c(SCc2cc(=O)[nH]c3ccccc23)nc2c1c(=O)n(C)c(=O)n2C	i	i	i	i
CCOc1ccc(C(=O)NC(=S)Nc2ccc(NC(=O)c3ccco3)cc2)cc1[N+](=O)[O-]	i	i	i	15
CC[C@H](C)[C@H](NC(=O)[C@H](Cc1ccc(O)cc1)NC(=O)[C@@H](NC(=O)[C@H](CCCN=C(N)N)NC(=O)[C@@H](N)CC(=O)O)C(C)C)C(=O)N[C@@H](Cc1ccc(N)cc1)C(=O)N1CCC[C@H]1C(=O)N[C@@H](Cc1ccccc1)C(=O)O	i	nt	nt	i
Nc1[nH]nc2nc3ccccc3cc12	i	?	i	i
Cc1cc(C)nc(SCc2ccc(C(=O)N/N=C3\CC(C)CC(C)(C)C3)cc2)n1 (configuration not stated)	i	?	i	i
C=CCn1c(SCC(=O)Nc2ccc(-c3nc4ccc(C)cc4s3)cc2)nnc1-c1ccccc1	84	?	?	42
COC(=O)c1ccc(C(=O)OC)c(NC(=O)CN2CCN(c3ccc(OC)cc3)CC2)c1	i	i	i	i
Cc1ccnc(NC(=O)c2ccc([N+](=O)[O-])s2)c1	85.1	nt	nt	59.9
